From PubChem BioAssay (EPA / NIEHS)
More than one record can exist for a structure, and the calls need not agree. The source made the active and inactive calls. Rule for the calls: active = hit-call score of the fitted dose curve at least 0.9, where 1 is the maximum; inactive = score below 0.9.

How the values were obtained:
Settings in all cases: mRNA level, 48 h; actives raise or lower the signal
[1] = read-out: ABC Transporter (ABCB11), ABCB11 (gene 8647); assay: LTEA_HepaRG_ABCB11: Life Technologies and Expression Analysis (LTEA) Assay for ABC Transporter (ABCB11) using HepaRG (AID 2283463)
Outline: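 Using HepaRG cultures held in 0.5% DMSO, chemicals were tested at half-log dilutions from 100 uM for 48 h. Induction or suppression of ABCB11 mRNA, normalized to ACTB, GAPDH and POLR2A, was fitted bidirectionally against vehicle.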

[2] = read-out: ABC Transporter (ABCC2), ABCC2 (gene 1244); assay: LTEA_HepaRG_ABCC2: Life Technologies and Expression Analysis (LTEA) Assay for ABC Transporter (ABCC2) using HepaRG (AID 2283464)
Outline: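 HepaRG cells were plated 48 h, switched to serum-free induction medium, then exposed in duplicate for 48 h to 8 concentrations (top 100 uM, half-log steps, 0.5% DMSO). ABCC2 mRNA was measured by qRT-PCR normalized to ACTB/GAPDH/POLR2A; bidirectional fitting versus DMSO.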

[3] = read-out: Broad substrate specificity ATP-binding cassette transporter ABCG2 (Homo sapiens) (UniProt Q9UNQ0); assay: LTEA_HepaRG_ABCG2: Life Technologies and Expression Analysis (LTEA) Assay for ABC Transporter (ABCG2) using HepaRG (AID 2283465)
Outline: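 Gene expression of ABCG2 in HepaRG liver cells is quantified by qRT-PCR following 48 h exposure across an eight-point series topping at 100 uM. Values come from bidirectional fitting relative to DMSO vehicle.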

[4] = read-out: ATP-citrate lyase (ACLY), ACLY (gene 47); assay: LTEA_HepaRG_ACLY: Life Technologies and Expression Analysis (LTEA) Assay for ATP-citrate lyase (ACLY) using HepaRG (AID 2283466)
Outline: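 ACLY expression changes in human HepaRG liver cells are quantified by qRT-PCR after 48 h exposure to test chemicals (maximum 100 uM, half-log steps). Values are fitted in both directions relative to 0.5% DMSO vehicle.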

[5] = read-out: Peroxisomal acyl-coenzyme A oxidase 1 (ACOX1) gene, ACOX1 (gene 51); assay: LTEA_HepaRG_ACOX1: Life Technologies and Expression Analysis (LTEA) Assay for Peroxisomal acyl-coenzyme A oxidase 1 (ACOX1) gene using HepaRG (AID 2283467)
Outline: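 Human HepaRG hepatic cultures, 48 h treatment with test chemicals up to 100 uM. ACOX1 expression read by qRT-PCR relative to 0.5% DMSO vehicle.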

[6] = read-out: Alkaline Phosphatase, Placental (ALPP) gene, ALPP (gene 250); assay: LTEA_HepaRG_ALPP: Life Technologies and Expression Analysis (LTEA) Assay for Alkaline Phosphatase, Placental (ALPP) gene using HepaRG (AID 2283468)
Outline: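 Differentiated human HepaRG cells were plated and cultured 48 h, then exposed in duplicate for 48 h in serum-free induction medium to eight half-log concentrations from 100 uM in 0.5% DMSO. ALPP mRNA was measured by TaqMan qRT-PCR, normalized to ACTB, GAPDH, POLR2A.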

[7] = read-out: Bcl-2 (BAD) gene, BAD (gene 572); assay: LTEA_HepaRG_BAD: Life Technologies and Expression Analysis (LTEA) Assay for Bcl-2 (BAD) gene using HepaRG (AID 2283469)
Outline: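 Activity values reflect up- or down-regulation of BAD mRNA in human HepaRG hepatic cells treated 48 h in serum-free medium, with eight-point half-log dosing capped at 100 uM and 0.5% DMSO vehicle.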

[8] = read-out: Bcl-2 (BAX) gene, BAX (gene 581); assay: LTEA_HepaRG_BAX: Life Technologies and Expression Analysis (LTEA) Assay for Bcl-2 (BAX) gene using HepaRG (AID 2283470)
Outline: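 qRT-PCR read-out of BAX mRNA, normalized to three housekeeping genes, after 48 h chemical exposure of human HepaRG cells in serum-free induction medium; eight-point half-log series, top 100 uM, 0.5% DMSO vehicle; bidirectional fit versus DMSO.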

[9] = read-out: adenosine kinase (ADK) gene, ADK (gene 132); assay: LTEA_HepaRG_ADK: Life Technologies and Expression Analysis (LTEA) Assay for adenosine kinase (ADK) gene using HepaRG (AID 2283471)
Outline: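 Differentiated HepaRG cells dosed 48 h in serum-free induction medium, 0.5% DMSO vehicle, eight half-log concentrations from 100 uM, in duplicate. ADK mRNA by TaqMan qRT-PCR normalised to ACTB, GAPDH, POLR2A; bidirectional fit versus DMSO.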

[10] = read-out: Alpha-fetoprotein (AFP) gene, AFP (gene 174); assay: LTEA_HepaRG_AFP: Life Technologies and Expression Analysis (LTEA) Assay for Alpha-fetoprotein (AFP) gene using HepaRG (AID 2283472)
Outline: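 qRT-PCR (Fluidigm TaqMan) readout of AFP transcript, normalized to three housekeeping genes, fitted bidirectionally against 0.5% DMSO baseline. HepaRG cells received chemicals for 48 h in serum-free induction medium, top concentration 100 uM, half-log steps.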

BCL2L11 (gene 10018) = assay: LTEA_HepaRG_BCL2L11: Life Technologies and Expression Analysis (LTEA) Assay for Bcl-2 (BCL2L11) gene using HepaRG (AID 2283473)
Outline: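 Differentiated human HepaRG cells in serum-free induction medium were exposed in duplicate for 48 h to eight concentrations (top 100 uM, half-log steps, 0.5% DMSO). BCL2L11 mRNA was quantified by TaqMan qRT-PCR, normalized to ACTB/GAPDH/POLR2A, bidirectional fit versus DMSO.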

[11] = read-out: Apolipoprotein A-V (APOA5) gene, APOA5 (gene 116519); assay: LTEA_HepaRG_APOA5: Life Technologies and Expression Analysis (LTEA) Assay for Apolipoprotein A-V (APOA5) gene using HepaRG (AID 2283474)
Outline: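 Differentiated human HepaRG cells were exposed in duplicate for 48 h to eight half-log concentrations from 100 uM in 0.5% DMSO. APOA5 mRNA was quantified by TaqMan qRT-PCR, normalized to ACTB, GAPDH and POLR2A, and fitted bidirectionally against DMSO.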

[12] = read-out: Apoptosis regulator Bcl-2 (Homo sapiens) (UniProt P10415); assay: LTEA_HepaRG_BCL2: Life Technologies and Expression Analysis (LTEA) Assay for Bcl-2 gene using HepaRG (AID 2283475)
Outline: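 qRT-PCR read-out (Fluidigm TaqMan) of BCL2 transcript, normalised to three housekeeping genes, after 48 h chemical exposure of HepaRG cells; 8-point half-log series, top 100 uM, 0.5% DMSO vehicle. Gain or loss of signal fitted relative to DMSO baseline.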

[13] = read-out: Bcl-2 (BID) gene, BID (gene 637); assay: LTEA_HepaRG_BID: Life Technologies and Expression Analysis (LTEA) Assay for Bcl-2 (BID) gene using HepaRG (AID 2283476)
Outline: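 HepaRG, 48 h exposure, 8-pt half-log series, top 100 uM, 0.5% DMSO vehicle, duplicates. Readout: BID mRNA by TaqMan qRT-PCR; housekeeping-normalized; bidirectional curve fit vs DMSO baseline.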

Caspase-3 (Homo sapiens) = Caspase-3 (Homo sapiens) (UniProt P42574); assay: LTEA_HepaRG_CASP3: Life Technologies and Expression Analysis (LTEA) Assay for cysteine-aspartic acid protease (CASP3) using HepaRG (AID 2283477)
Outline: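 Differentiated human HepaRG cells in serum-free induction medium were exposed 48 h to 8-point half-log concentrations from 100 uM (0.5% DMSO vehicle). CASP3 mRNA was measured by qRT-PCR, normalised to ACTB, GAPDH and POLR2A, with bidirectional fitting against DMSO.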

[14] = read-out: Cytochrome P450 (CYP24A1), CYP24A1 (gene 1591); assay: LTEA_HepaRG_CYP24A1: Life Technologies and Expression Analysis (LTEA) Assay for Cytochrome P450 (CYP24A1) using HepaRG (AID 2283478)
Outline: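 Differentiated HepaRG cells, pre-cultured 48 h, were exposed in duplicate for 48 h in serum-free induction medium to 8 half-log concentrations (top 100 uM, 0.5% DMSO). CYP24A1 mRNA was quantified by TaqMan qRT-PCR, normalized to ACTB/GAPDH/POLR2A, fitted bidirectionally versus DMSO.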

[15] = read-out: Cytochrome P450 (CYP1A2), CYP1A2 (gene 1544); assay: LTEA_HepaRG_CYP1A2: Life Technologies and Expression Analysis (LTEA) Assay for Cytochrome P450 (CYP1A2) using HepaRG (AID 2283479)
Outline: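 Differentiated human HepaRG cells in serum-free induction medium were exposed in duplicate for 48 h to 8-point half-log concentrations up to 100 uM in 0.5% DMSO. CYP1A2 mRNA measured by qRT-PCR, normalized to ACTB, GAPDH, POLR2A; bidirectional fit vs DMSO.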

[16] = read-out: cysteine-aspartic acid protease (CASP8), CASP8 (gene 841); assay: LTEA_HepaRG_CASP8: Life Technologies and Expression Analysis (LTEA) Assay for cysteine-aspartic acid protease (CASP8) using HepaRG (AID 2283480)
Outline: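 Concentration-response in duplicate up to 100 uM (half-log steps, 0.5% DMSO) on differentiated HepaRG cultures for 48 h. Expression change of CASP8 mRNA is determined by TaqMan qRT-PCR with housekeeping-gene normalization.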

[17] = read-out: Cytochrome P450 (CYP2B6), CYP2B6 (gene 1555); assay: LTEA_HepaRG_CYP2B6: Life Technologies and Expression Analysis (LTEA) Assay for Cytochrome P450 (CYP2B6) using HepaRG (AID 2283481)
Outline: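 Differentiated HepaRG cells, serum-free induction medium, exposed 48 h in duplicate to 8-point half-log concentrations from 100 uM in 0.5% DMSO. CYP2B6 mRNA by qRT-PCR, normalized to ACTB, GAPDH, POLR2A; bidirectional fit versus DMSO.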

[18] = read-out: Cytochrome P450 2C19 (Homo sapiens) (UniProt P33261); assay: LTEA_HepaRG_CYP2C19: Life Technologies and Expression Analysis (LTEA) Assay for CYP2C19 using HepaRG (AID 2283482)
Outline: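 Differentiated human HepaRG cells were exposed for 48 h in serum-free induction medium to 8 concentrations (top 100 uM, half-log steps, 0.5% DMSO). CYP2C19 mRNA was measured by qRT-PCR, normalized to ACTB/GAPDH/POLR2A, and fitted bidirectionally against DMSO.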

Measured: AC50

Broad substrate specificity ATP-binding cassette transporter ABCG2 (Homo sapiens), sequence (Q9UNQ0 whole entry, looked up): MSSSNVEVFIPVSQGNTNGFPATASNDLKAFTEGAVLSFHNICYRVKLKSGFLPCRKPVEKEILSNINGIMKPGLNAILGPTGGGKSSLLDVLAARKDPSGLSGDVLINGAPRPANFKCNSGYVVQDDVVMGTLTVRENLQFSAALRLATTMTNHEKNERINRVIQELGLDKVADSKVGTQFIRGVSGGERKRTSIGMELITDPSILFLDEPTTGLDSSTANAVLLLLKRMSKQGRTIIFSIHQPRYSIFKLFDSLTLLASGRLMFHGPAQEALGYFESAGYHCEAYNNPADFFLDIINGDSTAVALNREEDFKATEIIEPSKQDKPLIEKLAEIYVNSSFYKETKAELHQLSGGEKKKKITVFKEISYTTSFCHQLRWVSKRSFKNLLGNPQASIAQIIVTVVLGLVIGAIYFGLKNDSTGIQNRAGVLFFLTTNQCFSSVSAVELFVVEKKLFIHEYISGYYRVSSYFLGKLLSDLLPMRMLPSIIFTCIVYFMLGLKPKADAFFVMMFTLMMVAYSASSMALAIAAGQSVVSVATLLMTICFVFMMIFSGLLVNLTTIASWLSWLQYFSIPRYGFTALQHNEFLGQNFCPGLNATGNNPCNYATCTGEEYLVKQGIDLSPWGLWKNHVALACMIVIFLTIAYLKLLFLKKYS
Apoptosis regulator Bcl-2 (Homo sapiens), sequence (P10415 whole entry, looked up): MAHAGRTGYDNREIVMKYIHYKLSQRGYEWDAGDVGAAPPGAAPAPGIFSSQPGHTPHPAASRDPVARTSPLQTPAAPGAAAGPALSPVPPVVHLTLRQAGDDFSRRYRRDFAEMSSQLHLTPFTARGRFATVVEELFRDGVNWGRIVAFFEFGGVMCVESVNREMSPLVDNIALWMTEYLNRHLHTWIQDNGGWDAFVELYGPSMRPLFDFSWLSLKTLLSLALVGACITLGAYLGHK
Caspase-3 (Homo sapiens), sequence (P42574 whole entry, looked up): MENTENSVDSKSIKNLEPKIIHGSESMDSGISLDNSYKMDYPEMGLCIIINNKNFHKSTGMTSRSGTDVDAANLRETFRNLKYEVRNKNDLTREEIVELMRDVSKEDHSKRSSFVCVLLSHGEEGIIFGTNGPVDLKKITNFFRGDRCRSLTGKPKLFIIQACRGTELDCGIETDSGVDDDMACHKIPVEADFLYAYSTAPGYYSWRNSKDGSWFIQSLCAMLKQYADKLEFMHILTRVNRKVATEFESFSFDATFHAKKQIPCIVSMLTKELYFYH
Cytochrome P450 2C19 (Homo sapiens), sequence (P33261 whole entry, looked up): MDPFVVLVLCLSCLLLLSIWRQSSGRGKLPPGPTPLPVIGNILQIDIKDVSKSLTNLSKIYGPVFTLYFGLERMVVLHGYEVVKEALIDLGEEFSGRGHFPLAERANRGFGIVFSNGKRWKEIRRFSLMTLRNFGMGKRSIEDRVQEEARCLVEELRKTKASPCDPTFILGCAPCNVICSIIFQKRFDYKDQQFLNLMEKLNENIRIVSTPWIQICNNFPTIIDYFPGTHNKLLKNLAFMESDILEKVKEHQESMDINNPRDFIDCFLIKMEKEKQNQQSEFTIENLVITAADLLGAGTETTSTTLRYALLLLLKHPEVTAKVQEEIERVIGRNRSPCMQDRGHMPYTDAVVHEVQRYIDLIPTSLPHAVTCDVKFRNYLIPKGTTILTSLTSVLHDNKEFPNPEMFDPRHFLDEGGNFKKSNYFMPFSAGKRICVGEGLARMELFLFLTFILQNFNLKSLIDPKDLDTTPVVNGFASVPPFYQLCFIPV

CCOP(=S)(Oc1cnc(C(C)(C)C)nc1)OC(C)C (stereo not given)
inactive: [2] | [3] | [6] | [7] | [8] | [9] | BCL2L11 (gene 10018) | [11] | [12] | [13] | Caspase-3 (Homo sapiens) | [14] | [15] | [16]
active: [1] 1.84 µM | [4] 85.6 µM | [5] 2.27 µM | [10] 19.4 µM | [17] 4.96 µM | [18] 11.5 µM

COc1cc(OC)nc(Sc2cccc(Cl)c2C(=O)O)n1
inactive: [1] | [2] | [3] | [4] | [5] | [6] | [7] | [8] | [9] | [10] | BCL2L11 (gene 10018) | [11] | [13] | Caspase-3 (Homo sapiens) | [14] | [15] | [16] | [17]

CN(C)NC(=O)CCC(=O)O
inactive: [1] | [2] | [3] | [4] | [5] | [6] | [7] | [8] | [9] | [10] | BCL2L11 (gene 10018) | [11] | [12] | [13] | Caspase-3 (Homo sapiens) | [14] | [15] | [16] | [17]

CCCSP(=O)(OCC)SCCC
inactive: [1] | [3] | [4] | [5] | [6] | [7] | [8] | [9] | [10] | BCL2L11 (gene 10018) | [12] | [13] | Caspase-3 (Homo sapiens) | [14] | [15] | [16]
active: [2] 20.3 µM | [11] 12.9 µM | [17] 2.48 µM

CN(C)[C@@H]1C(=O)C(C(N)=O)=C(O)[C@@]2(O)C(=O)C3=C(O)c4c(O)cccc4[C@@](C)(O)[C@H]3[C@H](O)[C@@H]12
inactive: [1] | [2] | [3] | [4] | [5] | [6] | [7] | [8] | [9] | [10] | BCL2L11 (gene 10018) | [11] | [12] | [13] | Caspase-3 (Homo sapiens) | [14] | [15] | [16] | [17]
active: [17] 10 µM

CCOP(=S)(OCC)Oc1cc(C)nc(C(C)C)n1
inactive: [1] | [2] | [3] | [4] | [5] | [6] | [7] | [8] | [9] | [10] | BCL2L11 (gene 10018) | [11] | [12] | [13] | Caspase-3 (Homo sapiens) | [14] | [16]
active: [15] 29.3 µM | [17] 2.5 µM
